# From PubChem BioAssay (NCI)
# The panel holds about 83,000 compounds, 20% with a hit somewhere; the sample as a whole holds those more often.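 Growth was measured after 48 h exposure to one concentration of compound in 96-well plates. Values under 10 count as active.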 A number with no mark means an inactive call. Activity calls are given as the source filed them.
# How the values were obtained:
# Assay in all cases: NCI-60 one-dose screen, 48 h (100 = growth as untreated, 0 = no growth, -100 = all killed)
# Details in all cases: 10 µM unless noted
# [1] = test system: T-47D breast
# [2] = test system: BT-549 breast
# [3] = test system: MDA-MB-435 melanoma
# [4] = test system: SW-620 colon
# [5] = test system: MCF7 breast
# [6] = test system: HCC-2998 colon
# [7] = test system: KM12 colon
# [8] = test system: HCT-116 colon
SMILES,growth [1],growth [2],growth [3],growth [4],growth [5],growth [6],growth [7],growth [8] [%]
COc1ccc(-c2cn3ccnc3c(-c3ccc4ncn(C5CCCCC5)c4c3)n2)cc1,-8.6% (active),31.1%,-18.6% (active),22.2%,19.8%,37.4%,16.8%,–
CCOC(=O)/C(C#N)=C(/CC)OCC,100%,95.2%,105%,102%,94.9%,113%,97.7%,–
N=C(N)c1ccc(-c2ccc(-c3ccc(Cl)cc3)s2)s1,-31.7% (active),76.4%,-91.4% (active),-69.5% (active),-66% (active),-74.2% (active),-85.3% (active),–
Nc1ccc(S(=O)(=O)Nc2cc(F)cc(F)c2)cc1,105%,88.1%,102%,91.6%,108%,106%,107%,–
CC(C)(C)C(=O)OCOP(=O)(OCOC(=O)C(C)(C)C)C1CC(O)N(O)C1=O (stereo not drawn),36%,-8.94% (active),68.5%,39.1%,15.3%,38.1%,33.3%,–
CC#Cc1nc(Nc2cc(C)[nH]n2)c2ccccc2n1,2.69% [100 µM] (active),-61.9% [100 µM] (active),-44.4% [100 µM] (active),-1.25% [100 µM] (active),6.03% [100 µM] (active),-86.3% [100 µM] (active),-74.6% [100 µM] (active),–
COc1cc(OC)c2c(=O)cc(-c3ccccc3)oc2c1,91.2%,109%,95.8%,89.7%,102%,97%,106%,–
COc1cc(NC(C)CCCN)c2nc(C)ccc2c1OC (stereo not drawn),90.5%,103%,121%,104%,47.1%,87.2%,103%,–
Nc1ccc(N=Nc2ccccc2)c2cc(S(=O)(=O)O)ccc12,97%,114%,108%,106%,86.5%,103%,103%,–
c1ccc(Nc2ccccn2)cc1,101%,98.8%,112%,110%,–,114%,104%,103
CCOP1(=O)CC(C)=C(Cl)C(P(=O)(O)O)C1 (stereo not drawn),98.6%,97.4%,107%,110%,109%,94.4%,105%,–
COc1ccc(-c2nc(Nc3nc4ccccc4[nH]3)nc(N)c2C#N)cc1,97.1%,86.4%,117%,108%,90.2%,–,108%,93.8
O=C1/C(=C/c2ccc(Cl)cc2)CCC/C1=C\c1ccc(Cl)cc1,79.6%,97%,15.9%,30.6%,17.3%,28.6%,18.7%,–
COc1cc(NC(C)CCCN)c2nccc(C)c2c1OC (stereo not drawn),66.7%,98.2%,106%,83.5%,10.2%,96.7%,101%,–
COC(=O)C(C(=O)OC)C(Br)C(Br)C(Br)c1ccccc1 (stereo not drawn),-32.9% (active),108%,91.2%,18.6%,8.14% (active),110%,101%,–
COc1ccc(NC(=O)/C=C(C)/C=C/C=C(C)/C=C/C2=C(C)CCCC2(C)C)cc1,17.8%,96.2%,95.7%,69.3%,73.7%,97.9%,88.9%,–
CCCCCCCCC(=O)Nc1ccc(O)cc1,88.7%,80.5%,98.3%,103%,97.9%,83.7%,90.9%,–
Cc1cc2c(-c3nc4ccccc4[nH]3)c(O)c(O)cc2c(O)c1-c1c(C)cc2c(-c3nc4ccccc4[nH]3)c(O)c(O)cc2c1O,-16.7% (active),-6.04% (active),23.3%,23.4%,5.3% (active),19.5%,-38.6% (active),–
CCCCCCN(CCCCCC)CCC(=O)Nc1ccc(S(=O)(=O)c2ccc(NC(=O)CCN(CCCCCC)CCCCCC)cc2)cc1,60%,87.5%,90.5%,84.6%,68.7%,32.5%,89.5%,–
